One assay concerns Klebsiella pneumoniae. The conditions noted are these: Concentration 20 uM; ASSAY_TEST Inhibition of Bacterial Growth; detection method Absorption (OD600); MEDIA CAMHB; plate type 384well; NBS; CORNING #3640; time 18 hr.
In another assay the test system is Candida albicans. The conditions noted are these: 20 µM.
The next assay relates to Cryptococcus neoformans. The conditions noted are these: Concentration 20 uM; ASSAY_TEST Inhibition of Fungal Growth; detection method Resazurin; Absorption (OD600-OD570); plate type 384well; NBS; CORNING #3640. In general terms: The colour change of resazurin is a common sign of viable cells or microbes.

The Inhibition is the drop in the measured response relative to a control, in per cent.

Measured potencies and affinities stand elsewhere. Square brackets hold non-standard residues; d marks the D form. Peptide text beside a SMILES is read from it. pGlu = O=C1CC[C@@H](C(=O)O)N1; Thz = O=C(O)[C@@H]1CSCN1

As for `CC(=O)/N=c1/sc(S(N)(=O)=O)nn1C` [METHAZOLAMIDE], the figures for the Inhibition in the assay on Klebsiella pneumoniae, with Candida albicans and in the assay on Cryptococcus neoformans were 3.3%, 3.37% and -3.07%, respectively.
`CCCNC(=O)NS(=O)(=O)c1ccc(Cl)cc1` [CHLORPROPAMIDE]: the Inhibition in the assay with Klebsiella pneumoniae is 11.38%; with Candida albicans, 3.19%; in the assay with Cryptococcus neoformans it was 0%.
`CC(COc1ccccc1)NC(C)C(O)c1ccc(O)cc1.Cl` (configuration not stated) [ISOXSUPRINE HYDROCHLORIDE]: the figures for the Inhibition in the assay with Klebsiella pneumoniae, in the assay with Candida albicans and with Cryptococcus neoformans were 7.34%, 3.25% and -2.3%, respectively.
For `CC1=C(/C=C/C(C)=C/C=C/C(C)=C\C(=O)O)C(C)(C)CCC1` [ISOTRETINOIN], in that order: 9.94%, 1.42% and -2.4%.
For `O=C(CCCN1CC=C(n2c(=O)[nH]c3ccccc32)CC1)c1ccc(F)cc1` [DROPERIDOL], the Inhibition with Klebsiella pneumoniae is 9.88%; with Candida albicans, 4.22%; in the assay on Cryptococcus neoformans it was -8.67%.
On to `CC(=O)OCC(=O)[C@@]12OC(C)(C)O[C@@H]1C[C@H]1[C@@H]3C[C@H](F)C4=CC(=O)C=C[C@]4(C)[C@@]3(F)[C@@H](O)C[C@@]12C` [FLUOCINONIDE], for which the Inhibition in the assay on Klebsiella pneumoniae was 13.39%; with Candida albicans it was -0.27%; with Cryptococcus neoformans, -0.92%.
`Cc1cccc(Nc2ccncc2S(=O)(=O)NC(=O)NC(C)C)c1` [TORSEMIDE]: the Inhibition is 8.97% in the assay with Klebsiella pneumoniae, 2.49% in the assay on Candida albicans and 0.39% in the assay with Cryptococcus neoformans.
For `CNCC[C@H](Oc1cccc2ccccc12)c1cccs1.Cl` [DULOXETINE HYDROCHLORIDE], in that order: 5.49%, 3.07% and -2.99%.
As to `CCCCC[C@H](O)/C=C/[C@H]1[C@H](O)CC(=O)[C@@H]1CCCCCCC(=O)O` [ALPROSTADIL], the values for the Inhibition in the assay with Klebsiella pneumoniae, in the assay with Candida albicans and in the assay on Cryptococcus neoformans were 7.2%, 3.09% and 2.52%, respectively.
Take `COC(=O)C1=C(C)NC(C)=C(C(=O)OC(C)C)C1c1cccc2nonc12` (configuration not stated) [ISRADIPINE]: the Inhibition is 7.21% in the assay on Klebsiella pneumoniae, 4.43% in the assay with Candida albicans and -5.25% with Cryptococcus neoformans.
For `CCCCc1nc(Cl)c(CO)n1Cc1ccc(-c2ccccc2-c2nnn[n-]2)cc1.[K+]` [LOSARTAN POTASSIUM], in that order: 7.23%, 5% and -3.04%.
The like results for `NC(N)=Nc1nc(CSCC/C(N)=N/S(N)(=O)=O)cs1` [FAMOTIDINE] were, in that order, 2.4%, 3.01% and -2.8%.
The like results for `CC(=O)O[C@H]1C[C@@H]2CC[C@@H]3[C@H](CC[C@@]4(C)[C@H]3C[C@H]([N+]3(C)CCCCC3)[C@@H]4OC(C)=O)[C@@]2(C)C[C@@H]1N1CCCCC1.[Br-]` [VECURONIUM BROMIDE] were, in that order, -0.14%, 5.46% and 2.54%.
For the compound `CC(C)(C)NC(=O)[C@@H]1CN(Cc2cccnc2)CCN1C[C@@H](O)C[C@@H](Cc1ccccc1)C(=O)N[C@H]1c2ccccc2C[C@H]1O.O=S(=O)(O)O` [INDINAVIR SULFATE], the Inhibition with Klebsiella pneumoniae is 0.54%; in the assay with Candida albicans, 2.58%; in the assay on Cryptococcus neoformans, -4.45%.
On to `Br.CN(C)CCCC1(c2ccc(F)cc2)OCc2cc(C#N)ccc21` (configuration not stated) [CITALOPRAM HYDROBROMIDE], for which the results for the Inhibition with Klebsiella pneumoniae, with Candida albicans and in the assay on Cryptococcus neoformans were 0.36%, 2.48% and -12.2%, respectively.
In the case of `COc1cc(C)nc(-n2nc(C)cc2OC)n1` [EPIRIZOLE], the values for the Inhibition in the assay with Klebsiella pneumoniae, in the assay on Candida albicans and in the assay on Cryptococcus neoformans were 10.39%, -0.63% and 1.6%, respectively.
The like results for `CS(=O)(=O)O.Oc1ccc(C2CNCCc3c2cc(O)c(O)c3Cl)cc1` (configuration not stated) [FENOLDOPAM MESYLATE] were, in that order, 10.68%, 1.85% and -12.04%.
The like results for `O=C(CCNNC(=O)c1ccncc1)NCc1ccccc1` [NIALAMIDE] were, in that order, 13.86%, 4.06% and -3.3%.
For `Cc1cccc(C)c1OCC(C)N.Cl` (configuration not stated) [MEXILETINE HYDROCHLORIDE], in that order: 13.5%, 3.72% and -0.12%.
Take `COc1ccccc1OCC(O)COC(N)=O` (configuration not stated) [METHOCARBAMOL]: the Inhibition in the assay with Klebsiella pneumoniae is 10.57%; in the assay with Candida albicans, 3.99%; with Cryptococcus neoformans, -8.85%.
`COc1cc([C@@H]2c3cc4c(cc3[C@@H](O[C@@H]3O[C@@H]5CO[C@@H](C)O[C@H]5[C@H](O)[C@H]3O)[C@H]3COC(=O)[C@H]23)OCO4)cc(OC)c1O` [ETOPOSIDE]: the figures for the Inhibition with Klebsiella pneumoniae, in the assay on Candida albicans and in the assay with Cryptococcus neoformans were 4.81%, 0.59% and -6.14%, respectively.
Consider `O=C1CN(/N=C/c2ccc(-c3ccc([N+](=O)[O-])cc3)o2)C(=O)[N-]1.[Na+]` [DANTROLENE SODIUM], for which the Inhibition with Klebsiella pneumoniae was found to be 2.98%; in the assay on Candida albicans it was 0.63%; with Cryptococcus neoformans it was 5.43%.
For `CC(C(=O)[O-])c1ccc(CC2CCCC2=O)cc1.[Na+]` (configuration not stated) [LOXOPROFEN SODIUM], in that order: 6.48%, 2.26% and -10.19%.
For the compound `Cc1ncc([N+](=O)[O-])n1CCO` [METRONIDAZOLE], the Inhibition in the assay on Klebsiella pneumoniae is 13.91%; with Candida albicans, 1.89%; with Cryptococcus neoformans, -8.47%.
The like results for `COc1cc(/C=C/c2ccc(O)cc2)cc(OC)c1` [PTEROSTILBENE] were, in that order, 7.46%, 3.65% and -0.34%.
For `CC[C@H](C)C(=O)O[C@H]1C[C@H](O)C=C2C=C[C@H](C)[C@H](CC[C@@H](O)C[C@@H](O)CC(=O)[O-])[C@H]21.[Na+]` [PRAVASTATIN SODIUM], the Inhibition with Klebsiella pneumoniae is 13.36%; in the assay on Candida albicans, 4.25%; with Cryptococcus neoformans, -0.35%.
The like results for `Cc1ncc([N+](=O)[O-])n1CC(O)CCl` (configuration not stated) [ORNIDAZOLE] were, in that order, 14.36%, 2.15% and -1.25%.
The like results for `COc1ccc2c(c1)c(CC(=O)O)c(C)n2C(=O)c1ccc(Cl)cc1.O` were, in that order, 8.34%, 3.53% and 1.93%.
In the case of `C[n+]1ccccc1/C=N/O.[Cl-]` [PRALIDOXIME CHLORIDE], the figures for the Inhibition in the assay on Klebsiella pneumoniae, with Candida albicans and with Cryptococcus neoformans were 15.84%, 0.76% and -2.73%, respectively.
The like results for `CCCSc1ccc2[nH]c(NC(=O)OC)nc2c1` [ALBENDAZOLE] were, in that order, 3.18%, 2.62% and 42.52%.
`C#C[C@]1(O)CC[C@H]2[C@@H]3CCc4cc(OC)ccc4[C@H]3CC[C@@]21C` [MESTRANOL]: the Inhibition in the assay on Klebsiella pneumoniae is 4.28%; in the assay with Candida albicans, 4.15%; in the assay with Cryptococcus neoformans, -7.53%.
For `O=C1C(c2c(O)[nH]c3ccccc23)=Nc2ccccc21`, in that order: 6.26%, 9.69% and -4.77%.
The like results for `Cc1cc2c(s1)Nc1ccccc1N=C2N1CCN(C)CC1` [OLANZAPINE] were, in that order, 5.81%, -0.3% and -5.37%.
For `CS(=O)(=O)O.Cc1ccc(NC(=O)c2ccc(CN3CCN(C)CC3)cc2)cc1Nc1nccc(-c2cccnc2)n1` [IMATINIB MESYLATE], in that order: 14.57%, 2.45% and 9.11%.
Consider `O=C1CC[C@@H](C(=O)N2CSC[C@H]2C(=O)O)N1` [PIDOTIMOD] ([pGlu]-[Thz]-OH), for which the Inhibition in the assay on Klebsiella pneumoniae is 9.73%; in the assay on Candida albicans, 0.05%; with Cryptococcus neoformans it was -3.45%.
Take `C#C[C@]1(O)CC[C@H]2[C@@H]3CCC4=CC(=O)CC[C@@H]4[C@H]3CC[C@@]21CC` [LEVONORGESTREL]: the figures for the Inhibition in the assay with Klebsiella pneumoniae, with Candida albicans and with Cryptococcus neoformans were 13.61%, 3.12% and 2.67%, respectively.
The like results for `C=C1/C(=C\C=C2/CCC[C@]3(C)[C@@H]([C@H](C)/C=C/[C@@H](O)C4CC4)CC[C@@H]23)C[C@@H](O)C[C@@H]1O` [CALCIPOTRIENE] were, in that order, 16.21%, 0.06% and 0.21%.
Consider `N[C@@H](Cc1cc(I)c(Oc2cc(I)c(O)c(I)c2)c(I)c1)C(=O)O` [LEVOTHYROXINE], for which the Inhibition is 0.79% in the assay with Klebsiella pneumoniae, 21.1% in the assay with Candida albicans and -5.43% in the assay with Cryptococcus neoformans.
For `CN(Cc1cnc2nc(N)nc(N)c2n1)c1ccc(C(=O)N[C@@H](CCC(=O)O)C(=O)O)cc1.O`, in that order: 9.2%, 12.2% and -1.89%.
In the case of `Cl.Clc1ccc2nsnc2c1NC1=NCCN1` [TIZANIDINE HYDROCHLORIDE], the Inhibition is 10.36% in the assay with Klebsiella pneumoniae, 3.84% with Candida albicans and -1.24% in the assay with Cryptococcus neoformans.
The like results for `CC(=O)OCC(=O)[C@@]1(O)CC[C@H]2[C@@H]3CCC4=CC(=O)C=C[C@]4(C)[C@H]3[C@@H](O)C[C@@]21C` [PREDNISOLONE ACETATE] were, in that order, 12.95%, 0.73% and -1.37%.
The like results for `Cl.Nc1nc2ccc(OC(F)(F)F)cc2s1` were, in that order, 11.2%, 2.98% and -9.1%.
As to `CC(=O)OCC(=O)[C@@]1(O)CC[C@H]2[C@@H]3CCC4=CC(=O)CC[C@]4(C)[C@H]3[C@@H](O)C[C@@]21C` [HYDROCORTISONE ACETATE], the Inhibition with Klebsiella pneumoniae is 10.46%; in the assay with Candida albicans, 1.02%; in the assay on Cryptococcus neoformans, -7.62%.
For `CC(=O)NCCCCCCNC(C)=O` [HEXAMETHYLENEBISACETAMIDE], in that order: 1.97%, 0.48% and -6.53%.
The like results for `NS(=O)(=O)c1cc2c(cc1C(F)(F)F)NCNS2(=O)=O` [HYDROFLUMETHIAZIDE] were, in that order, 13.59%, -0.33% and -2.31%.
The like results for `Oc1ncc(F)cn1` were, in that order, 12.75%, 0.46% and -8.59%.
In the case of `CCCCNc1cc(C(=O)O)cc(S(N)(=O)=O)c1Oc1ccccc1` [BUMETANIDE], the Inhibition in the assay on Klebsiella pneumoniae stood at 11.75%; in the assay with Candida albicans, 3.22%; in the assay with Cryptococcus neoformans, 1%.
For `CC1(C)O[C@@H]2C[C@H]3[C@@H]4C[C@H](F)C5=CC(=O)C=C[C@]5(C)[C@@]4(F)[C@@H](O)C[C@]3(C)[C@]2(C(=O)CO)O1` [FLUOCINOLONE ACETONIDE], in that order: -0.92%, 5.45% and 6.47%.
In the case of `O=C(C1CCCCC1)N1CC(=O)N2CCc3ccccc3C2C1` (configuration not stated) [PRAZIQUANTEL], the Inhibition in the assay with Klebsiella pneumoniae is 12.45%; in the assay with Candida albicans, 5.72%; in the assay on Cryptococcus neoformans it was -0.79%.
Turning to `Nc1nc(N)c2nc(-c3ccccc3)c(N)nc2n1`, the Inhibition is -1.05% with Klebsiella pneumoniae, 4.35% in the assay on Candida albicans and 1.8% with Cryptococcus neoformans.
As for `CSc1ccc2c(c1)N(CCC1CCCCN1C)c1ccccc1S2.Cl` (configuration not stated) [THIORIDAZINE HYDROCHLORIDE], the Inhibition came to 9.7% in the assay with Klebsiella pneumoniae, 4.12% with Candida albicans and 4.01% with Cryptococcus neoformans.
Consider `CN(C)C(=O)Oc1ccc[n+](C)c1.[Br-]` [PYRIDOSTIGMINE BROMIDE], for which the results for the Inhibition in the assay on Klebsiella pneumoniae, in the assay with Candida albicans and with Cryptococcus neoformans were 3.02%, 1.97% and -8.97%, respectively.
For `CC1CC2C3CCC4=CC(=O)C=CC4(C)[C@@]3(Cl)C(O)CC2(C)C1(O)C(=O)CO` (some centres not stated), in that order: 12.23%, 3.02% and -2.46%.
For `CN(C)CCCN1c2ccccc2CCc2ccccc21.Cl` [IMIPRAMINE HYDROCHLORIDE], in that order: 11.14%, 0.7% and 0.01%.

The values are drawn from ChEMBL document CHEMBL4513141, “CO-ADD screening of NIH (USA) - Clinical Collection” (2021).
